The inhibition is the relative decrease from the control value, in per cent.

Calls of active or inactive are those of the source.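 How the source made its calls, unless noted: active means inhibition at or above 50% at 10 µM; inactive means inhibition below 50%.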

Assay [1] is described as follows: inhibitors of TNFa-induced NFkB p65 translocation, primary screen, imaging, HUVEC, MLSMR starter and 10KST1 sets (AID 438;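 active means inhibition above 20% together with a positive visual image hit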;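 further: compound added about 3h40 before a 20 min TNFalpha stimulation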;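 on inhibition: signal is the nuclear over cytoplasmic p65 intensity ratio per well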). To be noted: HUVEC TNFa-induced p65 nuclear translocation; cell count: measured here: nuclei count (cytotoxicity indicator), at 2.08 µM; inhibition: at 2 µM, stronger effect = higher value, 0% TNFa-plus-vehicle, 100% no-TNFa wells.
Assay [2] is described as follows: inhibitors of mutant huntingtin aggregation, primary screen, imaging, exon1htt(103Q)mCFP cells, high-content imaging (AID 483;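 active means visual image review flags a hit and inhibition of aggregation exceeds 20%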;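 further: compound exposure lasted 3 days before fixation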;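 on nuclei count: percent of the per-plate median nuclei count of sample wells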). To be noted: exon1htt(103Q)mCFP cell line, aggregate imaging, at 2 µM; inhibition of aggregation: stronger effect = higher value; nuclei count: measured here: cell count, toxicity.
Assay [3] can be described thus: inhibitors of E-selectin induction by TNFa, primary screen, imaging, HUVEC, immunofluorescence, MLSMR starter and 10KST1 sets (AID 487;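 active means visually confirmed hit in the image check and inhibition above 20%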;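 on inhibition: signal is fraction of cell area covered by stained E-selectin grains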;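 on nuclei count: 100% = median nuclei count of all wells on the same plate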). To be noted: HUVEC TNFalpha-induced E-selectin immunofluorescence imaging, at 2 µM; inhibition: stronger effect = higher value; nuclei count: measured here: cell number, toxicity.
Assay [4] deals with Voltage-gated potassium channel subunit beta-2 (Rattus norvegicus) (UniProt P62483). The experiment in a line: KvBeta enzyme negative modulators, primary screen, biochemical, NADPH fluorescence (AID 622;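 active means fluorescence slope higher than the sample average by over 3 SD, cut at about -0.22 in these data, passing the limit was not always enough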;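 further: slope of raw intensity against log time taken from 70 to 1610 s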). To be noted: recombinant KvBeta, 4-cyanobenzaldehyde reduction, at 10 µM, stronger effect = higher value.
Sequence of Voltage-gated potassium channel subunit beta-2 (Rattus norvegicus) (P62483 whole entry, looked up): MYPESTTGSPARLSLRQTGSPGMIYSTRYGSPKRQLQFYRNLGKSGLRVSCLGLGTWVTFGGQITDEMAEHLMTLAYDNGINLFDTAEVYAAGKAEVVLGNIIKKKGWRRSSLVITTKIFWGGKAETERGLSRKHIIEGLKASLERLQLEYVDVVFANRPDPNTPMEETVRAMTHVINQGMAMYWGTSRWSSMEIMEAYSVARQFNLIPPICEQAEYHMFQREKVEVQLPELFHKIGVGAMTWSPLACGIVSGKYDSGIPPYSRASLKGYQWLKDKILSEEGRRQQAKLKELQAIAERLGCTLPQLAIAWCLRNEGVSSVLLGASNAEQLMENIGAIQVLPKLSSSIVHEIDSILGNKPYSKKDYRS
Assay [5] shares this target. The experiment in a line: KvBeta positive modulators, primary screen, biochemical, NADPH fluorescence (AID 623;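 active means NADPH fluorescence slope more negative than the mean of all samples by about 3 SD, 99.7% confidence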;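 further: fluorescence intensity change per second fitted from 20 to 320 s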). To be noted: Recombinant KvBeta, NADPH fluorescence decrease slope, 10 min; at 10 µM; stronger effect = lower value.
Assay [6] addresses Alpha-2C adrenergic receptor (Homo sapiens) (UniProt P18825). Description: modulators of alpha2C/GIRK thallium flux, primary screen, cell-based, HEK293 alpha2C/GIRK1/2 (AID 624;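 active means fluorescence slope after compound addition differing from the mean of all screened samples at 99.7% confidence, in either direction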;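 further: slope of fluorescence ratio to pre-addition baseline per second over 15 to 24 s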). To be noted: thallium flux BTC fluorescence, at 10 µM, actives lie on both sides.
Assay [7] can be described thus: inhibitors of Sendai virus-induced IRF3 signaling, primary screen, TLR/RLR signaling modifier project, cell-based, Sendai virus stimulus, luciferase, 10K MLSCN set (AID 602276).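 Further: firefly luciferase from ISG56 promoter only with Renilla not read in this screen; 0% = Sendai virus plus DMSO and 100% = medium plus DMSO without virus.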 To be noted: HEK293 RL24 IRF3 luciferase reporter, at 10 µM, stronger effect = higher value. On the technique in general: Reporter assays use an easily measured gene product as a stand-in for the process of interest.

Assay [8] is described as follows: inhibitors of poly I:C-induced TLR3 signaling, primary screen, cell-based, poly I:C stimulus, luciferase, 10K MLSCN set (AID 602277;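 active means inhibition of the reporter signal at or above 50%; inactive means inhibition below 50%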). To be noted: HEK293-TLR3 RL24 IRF3 luciferase reporter, at 10 µM, stronger effect = higher value.

Sequence of Alpha-2C adrenergic receptor (Homo sapiens) (P18825 whole entry, looked up): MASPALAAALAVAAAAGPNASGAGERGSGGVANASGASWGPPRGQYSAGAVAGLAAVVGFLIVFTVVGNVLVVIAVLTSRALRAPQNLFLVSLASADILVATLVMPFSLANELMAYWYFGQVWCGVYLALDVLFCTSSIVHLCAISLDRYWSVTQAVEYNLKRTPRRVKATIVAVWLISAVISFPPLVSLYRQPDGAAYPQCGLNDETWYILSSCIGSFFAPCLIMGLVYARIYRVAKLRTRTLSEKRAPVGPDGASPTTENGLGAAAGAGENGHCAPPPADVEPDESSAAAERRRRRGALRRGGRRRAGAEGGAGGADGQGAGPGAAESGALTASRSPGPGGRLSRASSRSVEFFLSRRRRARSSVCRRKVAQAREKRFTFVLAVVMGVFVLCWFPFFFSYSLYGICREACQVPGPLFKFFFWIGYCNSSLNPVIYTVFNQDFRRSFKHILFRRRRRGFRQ

For `S=c1[nH]nc(-c2ccccc2)n1C1C=CCCC1` (centres undefined), the cell count in assay [1] worked out at 240. For the same molecule, the inhibition in assay [1] is 0.4% (inactive); in assay [3], -329% (inactive); in assay [7], 4.48% (inactive); in assay [8], 35.6% (inactive). Further, the inhibition of aggregation in assay [2] is 14.7% (inactive). In addition, the nuclei count is 94% in assay [2] and 146% in assay [3]. In addition, the fluorescence slope in assay [4] was -0.465 (inactive). For the same molecule, the NADPH fluorescence slope in assay [5] is -1.5e-05 (inactive). In assay [6], the slope was 0.00318 (inactive).

For `O=C(OCC#CCSc1nc2ccccc2s1)c1ccco1`, in assay [1], the cell count was found to be 639. For the same molecule, the inhibition is -19.8% (inactive) in assay [1], -28.5% (inactive) in assay [3], -14.4% (inactive) in assay [7] and -21.9% (inactive) in assay [8]. For the same molecule, the inhibition of aggregation in assay [2] is -8.9% (inactive). The nuclei count in assay [2] came out at 116%; in assay [3], 100%. The fluorescence slope in assay [4] was -0.471 (inactive). Besides, the NADPH fluorescence slope in assay [5] was 2.6e-05 (inactive). In addition, the slope in assay [6] was 0.00607 (inactive).

In the case of `Fc1cccc(Cl)c1Cn1nnc2c(NCc3ccccn3)ncnc21`, the cell count in assay [1] is 716. The inhibition was -10.5% (inactive) in assay [1], -26.6% (inactive) in assay [3], 6.08% (inactive) in assay [7] and 9.56% (inactive) in assay [8]. In assay [2], the inhibition of aggregation was 15.5% (inactive). Besides, the nuclei count in assay [2] was 120%; in assay [3], 108%. In addition, the fluorescence slope in assay [4] is -0.514 (inactive). For the same molecule, the NADPH fluorescence slope in assay [5] is -6.7e-05 (inactive). The slope in assay [6] was 0.0046 (inactive).

For the molecule `O=C1NC(c2cccnc2)C(C(=O)c2cccs2)C(O)(C(F)(F)F)N1` (centres undefined), the cell count in assay [1] is 506. The inhibition in assay [1] is -0.3% (inactive); in assay [3], 40.4% (inactive); in assay [7], -6.6% (inactive); in assay [8], -5.31% (inactive). The inhibition of aggregation in assay [2] is 5% (inactive). In addition, the figures for the nuclei count in assay [2] and in assay [3] were 104% and 119%, respectively. Also, the fluorescence slope in assay [4] is -0.363 (inactive). In addition, the NADPH fluorescence slope in assay [5] was -3.5e-05 (inactive). Moreover, in assay [6], the slope was 0.00436 (inactive).

On to `O=C(Cn1cc2c(n1)CCCCC2)N1CCc2ccccc2C1`, for which the cell count in assay [1] is 670. The inhibition was 12% (inactive) in assay [1], 27.7% (inactive) in assay [3], -16% (inactive) in assay [7] and -17.6% (inactive) in assay [8]. In addition, the inhibition of aggregation in assay [2] is 15.4% (inactive). Also, the figures for the nuclei count in assay [2] and in assay [3] were 88.6% and 85.1%, respectively. Also, the fluorescence slope in assay [4] was -0.631 (inactive). The NADPH fluorescence slope in assay [5] is 1.4e-05 (inactive). The slope in assay [6] was 0.0057 (inactive).

For the molecule `CCOC(=O)c1cnn(-c2cc(C)nc3c(-c4ccccc4)c(C)nn23)c1N`, in assay [1], the cell count was 645. Besides, the inhibition is -7.8% (inactive) in assay [1], -27.2% (inactive) in assay [3], 14.6% (inactive) in assay [7] and 17.2% (inactive) in assay [8]. For the same molecule, in assay [2], the inhibition of aggregation was 7.9% (inactive). For the same molecule, the nuclei count stood at 124% in assay [2] and 120% in assay [3]. Further, in assay [4], the fluorescence slope was -0.625 (inactive). Further, the NADPH fluorescence slope in assay [5] was -3.2e-05 (inactive). Besides, the slope in assay [6] was 0.00566 (inactive).

With `O=C(OCc1ccccc1F)c1ccc2c(c1)OCCO2`, the cell count in assay [1] is 372. The inhibition in assay [1] was 3.4% (inactive); in assay [3], -0.9% (inactive); in assay [7] it was -0.266% (inactive); in assay [8] it was -113% (inactive). Further, in assay [2], the inhibition of aggregation is -14.1% (inactive). For the same molecule, the results for the nuclei count in assay [2] and in assay [3] were 103% and 90.8%, respectively. Besides, the fluorescence slope in assay [4] is -0.448 (inactive). Further, the NADPH fluorescence slope in assay [5] is -8.7e-06 (inactive). Further, the slope in assay [6] was 0.00627 (inactive).

As for `CCn1cc(C(=O)NCC2CCCO2)c(=O)c2cc(S(=O)(=O)N(C)C3CCCCC3)ccc21` (centres undefined), in assay [1], the cell count was determined as 528. Moreover, the inhibition was 3.7% (inactive) in assay [1], -60.9% (inactive) in assay [3], 16.7% (inactive) in assay [7] and 33.2% (inactive) in assay [8]. Moreover, the inhibition of aggregation in assay [2] was -8.9% (inactive). The values for the nuclei count in assay [2] and in assay [3] were 99.3% and 97.9%, respectively. Also, the fluorescence slope in assay [4] was -0.629 (inactive). Besides, the NADPH fluorescence slope in assay [5] was -3.4e-05 (inactive). Further, the slope in assay [6] was 0.00653 (inactive).

As for `Cc1cc(Cl)ccc1OCC(=O)Nn1c(C)ccc1C`, the cell count in assay [1] is 480. Besides, the inhibition in assay [1] was -4.9% (inactive); in assay [3], -16.2% (inactive); in assay [7] it was 11.6% (inactive); in assay [8], 15.5% (inactive). For the same molecule, in assay [2], the inhibition of aggregation is -6.4% (inactive). In addition, the nuclei count in assay [2] was determined as 94.5%; in assay [3], 136%. Further, in assay [4], the fluorescence slope is -0.525 (inactive). In addition, the NADPH fluorescence slope in assay [5] was -3.9e-05 (inactive). In assay [6], the slope was 0.00483 (inactive).

With `COCCOC(=O)c1[nH]c2c(c1C)C(=O)CC(c1ccc(N(C)C)cc1)C2` (centres undefined), the cell count in assay [1] was determined as 342. Further, the inhibition in assay [1] was -4.6% (inactive); in assay [3] it was 21.3% (inactive); in assay [7], -15.6% (inactive); in assay [8] it was -26.9% (inactive). In assay [2], the inhibition of aggregation is -19% (inactive). Further, the values for the nuclei count in assay [2] and in assay [3] were 105% and 83.3%, respectively. For the same molecule, the fluorescence slope in assay [4] is -0.534 (inactive). For the same molecule, the NADPH fluorescence slope in assay [5] is 1.4e-05 (inactive). Besides, the slope in assay [6] was 0.00456 (inactive).

Regarding `Cc1ccnc(NC(=O)CCC(=O)N(CC(=O)NC(C)(C)C)C2CCCC2)c1`, the cell count in assay [1] was 603. In addition, the inhibition in assay [1] is 1.7% (inactive); in assay [3], -105% (inactive); in assay [7] it was 9.05% (inactive); in assay [8] it was 9.79% (inactive). Besides, in assay [2], the inhibition of aggregation is -6.2% (inactive). Further, the nuclei count amounted to 113% in assay [2] and 89.5% in assay [3]. Besides, the fluorescence slope in assay [4] is -0.638 (inactive). The NADPH fluorescence slope in assay [5] was -1.4e-05 (inactive). For the same molecule, the slope in assay [6] is 0.00587 (inactive).

Consider `O=C(CSc1oc(-c2ccco2)nc1S(=O)(=O)c1ccccc1)NCC1CCCO1` (centres undefined), for which the cell count in assay [1] came to 497. Further, the inhibition in assay [1] was -13.9% (inactive); in assay [3] it was -95% (inactive); in assay [7] it was 9.95% (inactive); in assay [8] it was 20.2% (inactive). Besides, the inhibition of aggregation in assay [2] is 7.5% (inactive). Also, the nuclei count is 98.6% in assay [2] and 174% in assay [3]. The fluorescence slope in assay [4] was -0.492 (inactive). In addition, the NADPH fluorescence slope in assay [5] was -4.8e-05 (inactive). Further, the slope in assay [6] is 0.00481 (inactive).

With `COC(=O)CCSCc1cn2cc(Cl)ccc2n1`, the cell count in assay [1] was 373. Besides, the inhibition is 2.8% (inactive) in assay [1], -85.2% (inactive) in assay [3], 18.6% (inactive) in assay [7] and 56.9% (active) in assay [8]. Also, in assay [2], the inhibition of aggregation was -26.9% (inactive). In addition, the nuclei count in assay [2] turned out to be 103%; in assay [3], 112%. Also, the fluorescence slope in assay [4] was -0.509 (inactive). Besides, the NADPH fluorescence slope in assay [5] was -1.7e-05 (inactive). Besides, the slope in assay [6] was 0.00629 (inactive).

As for `COc1ccc(S(=O)(=O)N2Cc3ccccc3CC2C(=O)Nc2ccc(O)cc2)cc1OC` (centres undefined), the cell count in assay [1] is 772. The inhibition was -2.9% (inactive) in assay [1], -42.8% (inactive) in assay [3], 8.15% (inactive) in assay [7] and 29.5% (inactive) in assay [8]. Moreover, in assay [2], the inhibition of aggregation is -7.4% (inactive). For the same molecule, the nuclei count in assay [2] is 119%; in assay [3] it was 114%. In assay [4], the fluorescence slope was -0.556 (inactive). The NADPH fluorescence slope in assay [5] is -6e-05 (inactive). For the same molecule, the slope in assay [6] was 0.0071 (inactive).

For the origin of these results see PubChem BioAssay.
